In PubChem BioAssay (Tox21):
“And” between values parts separate entries of the source, which are not always exact repeats. Equal values may be shown once. Inconclusive results are not listed. Entries that show only a call come without a potency. Some compounds were tested as several samples or in several runs, with calls that do not always agree. The source made the active and inactive calls. Calls come from the whole dose curve; as a rule, active = well fitted curve in the direction sought with a large enough effect in the repeat runs; inconclusive = weak or mixed curves; inactive = no such curve, though single readings can be large; an effect the other way counts as inactive or inconclusive.

Experiments:
[1] = Caspase-3/7 induction in HepG2 cells by small molecules, qHTS assay (AID 1346978); note: nearly all actives have a fitted effect of over 15% in size; note: potency is the fitted concentration of half-maximal effect
Method in brief: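 Wild-type HepG2 cells (2,000/well) were settled 5 h at 37 C, 5% CO2, then exposed to compounds in DMSO for 17 h. Caspase-3/7 activity was read by luminescence 30 min after adding Caspase-Glo 3/7 reagent at room temperature.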

[2] = Caspase-3/7 induction in CHO-K1 cells by small molecules, qHTS cell viability counter screen (AID 1346979); note: nearly all actives have a fitted effect of over 35% in size; note: potency is the fitted concentration of half-maximal effect
Method in brief: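 Wild-type CHO-K1 cells (1,500/well) treated with compound after 5 h plating; after 16 h at 37C, viability read as CellTiter-Fluor fluorescence following 1 h reagent incubation, in the same wells as the caspase read.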

[3] = Caspase-3/7 induction in CHO-K1 cells by small molecules, qHTS assay (AID 1346980); note: nearly all actives have a fitted effect of over 15% in size
Method in brief: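 Wild-type cells were seeded at 1,500 per well and settled 5 hr at 37 C, 5% CO2, then exposed to DMSO-dissolved compounds for 17 hr. Caspase-Glo 3/7 reagent was added, and luminescence was read after 30min at room temperature.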

[4] = Caspase-3/7 induction in HepG2 cells by small molecules, qHTS cell viability counter screen (AID 1346981); note: nearly all actives have a fitted effect of over 30% in size; note: potency is the fitted concentration of half-maximal effect
Method in brief: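 Counter screen for cytotoxicity: HepG2 exposed 16 hr to compounds, then CellTiter-Fluor viability signal (fluorescence, 1 hr reagent incubation).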

[5] = molecular target: Nuclear receptor subfamily 1 group I member 2 (Rattus norvegicus) (UniProt Q9R1A7); assay: Rat pregnane X receptor (rPXR) activation by small molecules, qHTS assay (AID 1346983); conditions: rPXR luciferase reporter cells, One-Glo luminescence, 24 h; max activation: stronger effect = higher value; note: nearly all actives have a fitted effect of over 20% in size; note: potency is the fitted concentration of half-maximal effect
Sequence of Nuclear receptor subfamily 1 group I member 2 (Rattus norvegicus) (Q9R1A7 whole entry, looked up): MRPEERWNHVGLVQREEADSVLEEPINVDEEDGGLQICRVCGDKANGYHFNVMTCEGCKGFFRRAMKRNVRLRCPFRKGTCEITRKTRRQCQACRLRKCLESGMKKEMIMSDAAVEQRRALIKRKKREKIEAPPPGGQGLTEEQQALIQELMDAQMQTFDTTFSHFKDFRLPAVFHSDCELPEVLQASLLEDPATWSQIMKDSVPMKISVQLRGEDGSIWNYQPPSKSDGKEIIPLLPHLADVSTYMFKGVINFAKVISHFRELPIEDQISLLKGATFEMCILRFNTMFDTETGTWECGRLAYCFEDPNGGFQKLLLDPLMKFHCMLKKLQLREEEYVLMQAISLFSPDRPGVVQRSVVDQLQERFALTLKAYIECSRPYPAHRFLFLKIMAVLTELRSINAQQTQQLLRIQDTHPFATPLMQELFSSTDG
Method in brief: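 Cell-based rPXR luciferase reporter assay, 2,000 cells per well, rested 5hr at 37 C before compound addition in DMSO, then 24 hr at 37 C. One-Glo reagent was added and luminescence read after 30 min at room temperature.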

[6] = molecular target: Cytochrome P450 2D6 (Homo sapiens) (UniProt P10635); assay: Cytochrome P450 Family 2 Subfamily D Member 6 (CYP2D6) small molecule antagonists: luciferase reporter qHTS assay (AID 1671196); note: nearly all actives have a fitted effect of over 50% in size; note: potency is the fitted concentration of half-maximal effect
Sequence of Cytochrome P450 2D6 (Homo sapiens) (P10635 whole entry, looked up): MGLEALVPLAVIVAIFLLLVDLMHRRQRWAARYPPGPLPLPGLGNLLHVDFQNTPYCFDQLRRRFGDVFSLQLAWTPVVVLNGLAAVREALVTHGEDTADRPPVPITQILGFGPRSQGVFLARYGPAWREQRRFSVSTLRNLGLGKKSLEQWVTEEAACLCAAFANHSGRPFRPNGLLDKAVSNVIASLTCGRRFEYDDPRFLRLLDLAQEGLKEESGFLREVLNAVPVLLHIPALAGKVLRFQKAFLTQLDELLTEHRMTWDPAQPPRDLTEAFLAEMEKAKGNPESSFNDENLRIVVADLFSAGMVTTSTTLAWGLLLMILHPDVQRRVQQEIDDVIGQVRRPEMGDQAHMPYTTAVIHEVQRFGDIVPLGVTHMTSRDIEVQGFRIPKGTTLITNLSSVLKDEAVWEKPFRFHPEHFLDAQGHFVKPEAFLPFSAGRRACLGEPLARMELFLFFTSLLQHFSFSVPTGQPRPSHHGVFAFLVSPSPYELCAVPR
Method in brief: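 Inhibition of CYP2D6 was gauged by loss of luminescence, since light produced tracks the luciferin generated from a proluciferin substrate. A 10 min room-temperature preincubation preceded 1 h NADPH-supported turnover.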

[7] = molecular target: Nuclear receptor subfamily 1 group I member 2 (Homo sapiens) (UniProt O75469); assay: Human pregnane X receptor (PXR) small molecule agonists, qHTS assay (AID 1346982); note: nearly all actives have a fitted effect of over 35% in size; note: potency is the fitted concentration of half-maximal effect
Sequence of Nuclear receptor subfamily 1 group I member 2 (Homo sapiens) (O75469 whole entry, looked up): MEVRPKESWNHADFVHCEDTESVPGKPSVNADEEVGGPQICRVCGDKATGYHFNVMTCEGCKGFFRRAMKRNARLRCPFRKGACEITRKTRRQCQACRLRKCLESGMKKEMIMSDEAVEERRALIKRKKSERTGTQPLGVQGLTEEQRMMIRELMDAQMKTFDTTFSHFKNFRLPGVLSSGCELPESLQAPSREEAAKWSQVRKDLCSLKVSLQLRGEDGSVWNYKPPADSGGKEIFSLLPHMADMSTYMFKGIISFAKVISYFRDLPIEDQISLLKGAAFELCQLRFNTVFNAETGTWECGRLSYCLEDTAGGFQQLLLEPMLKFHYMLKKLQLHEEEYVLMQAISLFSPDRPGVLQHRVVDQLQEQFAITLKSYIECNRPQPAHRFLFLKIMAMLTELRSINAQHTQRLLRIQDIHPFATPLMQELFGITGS
Method in brief: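 Luminescence (ONE-Glo, 30 min RT) after 24 hr compound exposure of PXR-Luc HepG2 cells; cells rested 5 hr post-plating in 5% charcoal-stripped FBS medium.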

[8] = molecular target: Nuclear receptor subfamily 1 group I member 2 (Homo sapiens) (UniProt O75469); assay: CYP3A4 induction through human pregnane X receptor (PXR) by small molecules, qHTS assay (AID 1346984); note: nearly all actives have a fitted effect of over 40% in size
Method in brief: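 DPX-2 reporter cells; 24h cpd, 37C; Luciferin-IPA 3uM final x3h; One-Glo 30 min RT; lumi read.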

[9] = molecular target: Nuclear receptor subfamily 1 group I member 2 (Homo sapiens) (UniProt O75469); assay: Human pregnane X receptor (PXR) activation by small molecules, qHTS assay (AID 1346985); note: nearly all actives have a fitted effect of over 40% in size
Method in brief: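 DPX-2 cells (HepG2 co-transfected with a PXR response element and a CYP3A4-promoter luciferase construct) were seeded at 2,000 per well, rested 5 hr at 37C, then exposed to DMSO-dissolved compounds for 24 hr. Activation was read as luciferase luminescence.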

SMILES | Potency [1] | Potency [2] | outcome [3] | Potency [4] | Potency [5] | Potency [6] | Potency [7] | max activation [5] | Potency [8] | Potency [9]
COC1=CC(=O)C[C@@H](C)[C@]12Oc1c(Cl)c(OC)cc(OC)c1C2=O | 24.1 µM (active) and 61.1 µM (active) | inactive | inactive | inactive | 28.2 µM (active) | inactive |  |  |  | 
C=CCOC(=O)CC(C)C | inactive | inactive | inactive | inactive |  | inactive | inactive |  |  | 
O=C(O)CN(CC(=O)O)CC(=O)O | inactive | inactive | inactive | inactive |  | inactive | inactive |  |  | 
CC(=O)/C=C/C1=C(C)CCCC1(C)C | inactive | inactive | inactive | inactive |  | inactive | 55.5 µM (active) and 17.2 µM (active) and 21.7 µM (active) |  |  | 
COc1ccccc1NC(=O)CC(C)=O | inactive | inactive | inactive | inactive |  | inactive | 61.1 µM (active) |  |  | 
COCCOCCOC | inactive | inactive | inactive | inactive |  | inactive | 61.3 µM (active) and inactive |  |  | 
C=C(C)OC(C)=O | inactive | inactive | inactive | inactive |  | 13 µM (active) and inactive | inactive |  |  | 
Cc1c(N(C)C)c(=O)n(-c2ccccc2)n1C | inactive | inactive | inactive | inactive |  | inactive | 55.4 µM (active) and inactive |  |  | 
CC(C)Cc1ccc(C(C)C(=O)O)cc1 (configuration not stated) | inactive | inactive | inactive | inactive |  | inactive | inactive |  |  | 
COc1ccc(C(=O)c2ccccc2)c(O)c1 | inactive | inactive | inactive | inactive |  | 44.1 µM (active) | 60.1 µM (active) and 54.5 µM (active) |  |  | 
CN(C)C=O | inactive | inactive | inactive | inactive |  | inactive | inactive |  |  | 
O=C(O)Cc1cccc2ccccc12 | inactive |  | inactive | inactive |  | inactive and 6.33 µM (active) | inactive | -6.88% (inactive) | inactive | inactive
CC(C)CC(C)CC(O)CC(C)C (configuration not stated) | inactive | inactive | inactive | inactive |  | inactive | inactive |  |  | 
OCCCc1ccccc1 | inactive | inactive | inactive | inactive |  | inactive | inactive |  |  | 
CCOCCO | inactive | inactive | inactive | inactive |  | inactive | inactive |  |  | 
CC(=O)OC/C=C(C)/C=C/C=C(C)/C=C/C1=C(C)CCCC1(C)C | inactive | 66.9 µM (active) and 68.6 µM (active) and inactive | inactive | inactive |  | 34.7 µM (active) and inactive | 59.6 µM (active) and 34.4 µM (active) and 15 µM (active) |  |  | 
CC1=C(/C=C/C(C)=C/C=C/C(C)=C/C(=O)O)C(C)(C)CCC1 | inactive | 68.5 µM (active) and inactive | inactive | inactive |  | inactive | 54.5 µM (active) and 61.1 µM (active) and 33.5 µM (active) |  |  | 
CC(=O)c1ccc(S(=O)(=O)NC(=O)NC2CCCCC2)cc1 | inactive | inactive | inactive | inactive |  | 31.6 µM (active) and inactive | inactive |  |  | 
CCn1cc(C(=O)O)c(=O)c2ccc(C)nc21 | inactive | inactive | inactive | inactive |  | inactive | inactive |  |  | 
O=C(O)CCCCC1CCSS1 (configuration not stated) | inactive | inactive | inactive | inactive |  | inactive | inactive |  |  | 
CCCCOCCOCCSC#N | inactive | inactive | inactive | inactive |  | inactive | 32.3 µM (active) and 26.8 µM (active) |  |  | 
COC(=O)c1ccc(C=O)cc1 | inactive | inactive | inactive | inactive |  | inactive | inactive |  |  | 
CC(C)(C)NCC(O)c1ccc(O)c(CO)c1 (configuration not stated) | inactive | inactive | inactive | inactive |  | inactive | inactive |  |  | 
COc1cc2c(c(OC)c1OC)-c1ccc(OC)c(=O)cc1[C@@H](NC(C)=O)CC2 | inactive | 381 nM (active) and 43.3 nM (active) and 298 nM (active) | inactive | inactive |  | inactive | 2.14 µM (active) and 5.4 nM (active) |  |  | 
Nc1ccc(N=Nc2ccccc2)c(N)n1 | inactive | 48.8 µM (active) and 48.6 µM (active) and 26.6 µM (active) | inactive | 21.1 µM (active) |  | 40.1 µM (active) and 35.6 µM (active) and 12.3 µM (active) | 27.4 µM (active) and 27.3 µM (active) and 6.68 µM (active) |  |  | 
C[C@]12C=CC(=O)C=C1CC[C@@H]1[C@@H]2C(=O)C[C@@]2(C)[C@H]1CC[C@]2(O)C(=O)CO | inactive |  | inactive | inactive |  |  |  |  |  | 
CO[C@H]1C=CO[C@@]2(C)Oc3c(C)c(O)c4c(O)c(c(/C=N/N5CCN(C)CC5)c(O)c4c3C2=O)NC(=O)/C(C)=C\C=C[C@H](C)[C@H](O)[C@@H](C)[C@@H](O)[C@@H](C)[C@H](OC(C)=O)[C@@H]1C | inactive | 30.8 µM (active) and 34.8 µM (active) and 26.6 µM (active) | inactive | 27.4 µM (active) and 34.8 µM (active) and 23.7 µM (active) |  | inactive |  | -4.8% (inactive) |  | 
O=c1c(-c2ccc(O)cc2)coc2cc(O)cc(O)c12 | inactive | 60.1 µM (active) and 48.6 µM (active) | inactive | inactive |  | inactive | 47.7 µM (active) and 30.6 µM (active) and 29.8 µM (active) |  |  | 
